Screens: PubChem BioAssay, several laboratories
A selection: hits, their analogues and other compounds. The true share with any hit is near 27%.
Cav3 T inh – inhibitors of human Cav3.2 T-type calcium channel | O95180 | Cav3.2-expressing cells, Fluo-4 calcium fluorescence FDSS; active compounds read low | B-score at 10 µM | hit rate 4% among 100,000 | AID 449739;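 active = single-dose well whose peak fluorescence ratio is a statistical outlier from its plate by either plate-standardised score or position-corrected B-score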
CYP2C19 activ – cytochrome P450 2C19 (human) activation | recombinant CYP2C19, luciferin-H EGE luminescence; active compounds read high; 0 = fully inhibited enzyme, 1 = untreated enzyme | activation factor at 5 µM | AID 1025 | 96,000 tested, under 10 active | P33261;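 active = activation factor of at least 2 at 5 µM in the primary screen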;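 also: 0 = wells with 2.5 mM tranylcypromine and 1 = vehicle-only wells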
CYP2C9 activ – increases human cytochrome P450 2C9 activity; P11712; recombinant CYP2C9, luciferin-H conversion, luminescence; active compounds read high; factor 1 = untreated enzyme, 0 = blocked; activation factor at 5 µM; hit rate 1.4% among 96,000; AID 1024;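 active = activation factor of 2 or more for CYP2C9 at a 5 µM dose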;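 also: 0 = sulfaphenazole-blocked wells and 1 = vehicle-only wells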
Target sequence (P11712 whole entry, looked up): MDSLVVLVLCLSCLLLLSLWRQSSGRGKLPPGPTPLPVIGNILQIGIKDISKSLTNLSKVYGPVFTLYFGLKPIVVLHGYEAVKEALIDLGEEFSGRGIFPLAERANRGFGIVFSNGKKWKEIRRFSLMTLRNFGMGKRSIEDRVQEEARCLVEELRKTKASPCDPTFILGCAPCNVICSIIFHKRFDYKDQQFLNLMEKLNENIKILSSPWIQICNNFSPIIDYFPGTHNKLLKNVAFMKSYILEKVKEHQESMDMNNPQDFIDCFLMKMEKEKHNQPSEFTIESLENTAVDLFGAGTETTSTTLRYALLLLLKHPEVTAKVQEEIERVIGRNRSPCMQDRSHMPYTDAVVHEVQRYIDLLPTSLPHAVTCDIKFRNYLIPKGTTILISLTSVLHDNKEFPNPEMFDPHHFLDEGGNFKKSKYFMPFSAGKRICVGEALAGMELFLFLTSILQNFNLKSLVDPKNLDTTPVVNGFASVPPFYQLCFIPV
CYP2C9 inh – human CYP2C9 inhibition; P11712; hit rate 20% among 96,000; CYP2C9 Supersomes, luciferin-H conversion, luminescence; AID 777; inhibition, % at 5 µM;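 active = blocking of liver enzyme CYP2C9 beyond about 50% at 5 µM, limit read from the data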
CYP2C19 inhib – human CYP2C19 inhibition. inhibition, % at 5 µM. CYP2C19 Supersomes, luciferin-H EGE luminescence, 30 min. P33261. hit rate 21% among 96,000;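 active = CYP2C19 inhibition above a set limit at 5 µM in the primary screen, cut at about 50% in these data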;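 also: plate controls were negative control wells for no effect and 2.5 mM tranylcypromine positive control for full effect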
* hit, by the source's call; nt = no result shown.

SMILES	Cav3 T inh	CYP2C19 activ	CYP2C9 activ	CYP2C9 inh	CYP2C19 inhib
COc1ccc(CCNCc2csc3nc4ccccc4n23)cc1OC	0.598	0.8	0.8	25.0	20.5
CCOC(=O)C1=C(N)n2c(s/c(=C\c3cccs3)c2=O)=C(C(=O)OCC)C1c1cccs1 (stereo not given)	nt	0.7	0.2	78.5*	28.7
CCCSc1nnc(-c2ccccc2N)c(=O)[nH]1	0.367	0.9	0.9	8.0	5.6
CCSc1cc(C2C(C(=O)OC)=C(C)NC3=C2C(=O)CCC3)c(C)o1 (stereo not given)	-0.288	0.7	0.8	22.9	25.3
CCOC(=O)C1=C(CSCC(=O)OC)NC(=O)NC1c1cc(C)ccc1C (stereo not given)	0.087	0.5	0.7	35.0	47.7
COc1ccc(C(c2nnnn2C(C)(C)C)N2CCN(c3nc4ccccc4s3)CC2)cc1OC (stereo not given)	-4.03*	0.4	0	98.4*	56.0*
Cc1cccc2cc(/C=N/NC(=O)CN3CCOCC3)c(Cl)nc12	nt	1.1	1.2	-21.6	-7.5
Cc1cc(C)n(-c2ccc(C(=O)OCC(=O)c3ccc(Br)s3)cc2)n1	-1.85	0.2	0.1	90.0*	76.6*
N#Cc1cc(-c2ccc(Cl)cc2)cnc1Sc1ccc(F)cc1	0.00948	0.8	0.7	29.6	18.2
Cc1ccc(C(CC(=O)NCc2ccco2)c2ccccc2)c(O)c1 (stereo not given)	-2.42	0.4	0.5	45.5	60.8*
COc1ccc(/C(O)=C/C(=O)C(=O)Nc2c(C)n(C)n(-c3ccccc3)c2=O)cc1	-0.0785	0.8	1.1	-10.0	17.9
CCCCn1nnnc1NCc1cccnc1	-0.0332	0.3	1	-3.8	70.3*
CC(=O)c1c(C(C)=O)c(C)n(-c2ccc(C(=O)O)cc2)c1C	0.753	1	1	-0.6	1.7
CCOc1ccc(NC(=O)CCCOc2cc(=O)n(C)c3ccccc23)cc1	0.325	0.7	0.3	70.9*	25.7
COc1cc(C)c(Cl)cc1S(=O)(=O)n1cnc2ccccc21	-0.56	0.6	0.8	20.7	41.6
Cn1nnnc1SCCNCc1cccc2ccccc12	0.0437	0.1	0.8	15.4	85.6*
COc1ccc(-c2nnc(SCC(=O)NCc3ccco3)n2C)cc1	-0.877	1	0.9	7.3	0.0
CN(CC(=O)NCCCN1CCOCC1)S(=O)(=O)c1ccc(Br)cc1	0.772	1.1	1.1	-6.2	-11.6
O=C(NCc1ccco1)C1CCC(CNS(=O)(=O)c2cccc3cccnc23)CC1 (stereo not given)	1.05	1	1.1	-8.9	4.0
COC(=O)c1ccc2c(c1)NC(=O)C1CCCN21 (stereo not given)	-4.26*	nt	nt	nt	nt
COC(=O)[C@@H]1[C@@H](C)N(Cc2ccccc2)C(=O)N[C@H]1c1ccccc1	-0.00916	nt	nt	nt	nt
COc1ccc(-c2nn(CC(=O)Nc3ccc(Cl)c(Cl)c3)c(=O)c3ccccc23)cc1	-1.8	0.7	0.1	87.2*	33.3
O=C(COc1ccc(Cl)cc1Cl)N(Cc1ccco1)C1CCS(=O)(=O)C1 (stereo not given)	-0.667	0.7	0.7	27.5	30.6
Cc1ccc(CNC(=O)C2CC(=O)OC23CCCC3)c(C)c1 (stereo not given)	0.95	nt	nt	nt	nt
O=C(NCCCN1CCOCC1)C1CCC(=O)N1C1CCCCC1 (stereo not given)	-0.183	0.8	1	-3.9	20.9
SMILES	Cav3 T inh	CYP2C19 activ	CYP2C9 activ	CYP2C9 inh	CYP2C19 inhib
COc1ccc(CCNC(=O)C2CCN(S(=O)(=O)N3CCCCC3)CC2)cc1OC	nt	1	0.9	13.3	1.3
Cc1ccc(S(=O)(=O)Nc2ccc(S(=O)(=O)Nc3ncccn3)cc2)cc1	0.0174	0.7	0.5	48.7	27.3
O=C(Nc1ccc2nc(-c3ccc(Br)o3)[nH]c2c1)c1ccco1	nt	0.8	0.6	40.2	24.8
OC(COc1ccc(Cl)c2ccccc12)CN1CCN(c2ccccn2)CC1 (stereo not given)	-0.0215	0.1	0.4	59.1*	91.7*
Nc1ccc2nc(-c3ccccc3)sc2c1	-0.884	0.3	0.5	50.8*	71.6*
CN1CCN(S(=O)(=O)c2cc([N+](=O)[O-])ccc2N2CCCCCC2)CC1	0.0412	0.4	0.8	16.0	55.6*
CCNc1oc(COc2cccc(C)c2)nc1C#N	-0.207	0	0.5	50.9*	97.8*
CCCN(CCC)CCSc1nc(O)c(C(C)C)c(=O)[nH]1	-2.01	1.1	1	-0.2	-6.2
CC(C)CCNC(=O)CN(CCN1CCOCC1)C(=O)Cn1nnc(-c2ccc(F)cc2)n1	0.256	0.7	0.9	12.3	26.6
Cc1cc(N2CCCC2)c(C)cc1C=O	-0.726	0.7	0.4	61.9*	27.7
Cc1cccc(OCc2nc(C#N)c(NCc3ccc4c(c3)OCO4)o2)c1	-6.8*	0	0	97.4*	98.7*
C/C(=N/NS(C)(=O)=O)c1ccc2ccccc2c1	0.119	0.7	0.3	73.4*	26.6
COC(=O)c1ccc(Sc2nnnn2-c2ccccc2)c([N+](=O)[O-])c1	-0.212	0.3	1.1	-6.6	65.7*
COC(=O)C(C)Oc1ccc2c3c(c(=O)oc2c1)CCCCC3 (stereo not given)	-0.505	0.3	0.2	81.9*	74.9*
CCOC(=O)C(C)Sc1nnc(CNC(=O)c2ccc(OC)cc2)n1C1CCCCC1 (stereo not given)	-1.5	0.4	0.8	20.8	62.0*
Cc1cc(/C=N\NC(=O)CC(=O)NC2CCCCC2)c(C)n1-c1ccc(Cl)cc1	-5.72*	0.9	0.5	47.4	10.7
CCC(C(=O)NCc1ccco1)N(C(=O)CNS(=O)(=O)c1ccccc1)C1CCCCC1 (stereo not given)	0.395	0.3	0.6	37.3	70.6*
CCC1Oc2ccc(C)cc2N(CC(=O)NCc2ccccc2OC)C1=O (stereo not given)	-0.244	0.1	1.3	-29.3	90.6*
CCOC(=O)C(C)Sc1ncc(-c2ccc(Cl)cc2)cn1 (stereo not given)	-1.3	0.8	0.8	16.1	17.9
Cc1cc(=O)n(C)c(=O)n1CC(=O)N1CCCCCC1	0.071	1.1	1.1	-8.5	-15.0
COc1ccc(CCNC(=O)c2cc(C(C)C)on2)cc1OC	-1.18	0.6	0.9	6.2	35.4
CC(C)OC(=O)NCCOC(=O)Nc1ccc(Cl)c(Cl)c1	-6.96*	nt	nt	nt	nt
COc1cccc(NC(=O)Cn2c(=O)n(CC3CCCO3)c(=O)c3ccccc32)c1 (stereo not given)	1.66	0.4	0.6	41.4	62.6*
CCOc1ccc(NC(=O)N(C2CCCCC2)C(C)c2cccnc2)cc1 (stereo not given)	-0.756	0.6	0.6	41.1	41.4
Cc1ccc(OCC(=O)N2CCN(c3nnc(-c4ccccc4)c4ccccc34)CC2)cc1	-9.65*	0.5	0.6	44.8	46.7
Cn1c(NCc2c[nH]c3ccccc23)nc2ccccc21	-1.19	0.3	0.8	16.2	69.4*
CCCOC(=O)C1=C(C)NC2=C(C(=O)CC(C)(C)C2)C1c1ccc(N(C)C)cc1 (stereo not given)	-0.337	0.1	0.2	79.7*	85.4*
Cc1ccccc1OC(=O)C1C(c2ccccc2)C(C(=O)O)C1c1ccccc1 (stereo not given)	-0.967	1.1	1	1.6	-6.5
O=C(Nc1ccc(Oc2ccccc2)cc1)C1CCCN(c2ncccn2)C1 (stereo not given)	nt	0.9	0.9	10.2	13.0
CC1CCN(C(=O)c2ccc3c(c2NCCO)C(=O)c2ccccc2C3=O)CC1	1.96	0.2	0.8	23.5	81.1*
